Records with an inconclusive call do not appear. A number with no mark means an inactive call. Calls come from the whole dose curve; as a rule, active = well fitted cell-killing curve with a large enough effect; inconclusive = small, poorly fitted or top-dose-only effect; inactive = flat fitted curve, though single readings scatter.
Test: Cell Viability - Mesenchymal (AID 546);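 note: cells exposed to compound for 40 hours before reading; 0% = DMSO only and -100% = 100 µM tamoxifen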
Conditions: mesenchymal cells viability, qHTS; series mostly up to 91.7 µM; activity change, negative = cytotoxicity: at the top concentration
Text: NIH Chemical Genomics Center [NCGC]
NIH Molecular Libraries Screening Centers Network [MLSCN]
National Institutes of Environmental Health Sciences [NIEHS]
National Toxicology Program [NTP]
We have developed a 1536-well cell-based assay for quantitative high throughput screening (qHTS) against a number of cell lines to determine in vitro cytotoxicity of small molecules. This particular assay uses the kidney mesenchymal cell line which is derived from normal human renal glomeruli.
NCGC Assay Protocol Summary:
The CellTiter-Glo luminescent cell viability assay (Promega) is a homogeneous method to measure the number of viable cells in culture. The end point readout of this assay is based on quantitation of intracellular ATP, an indicator of metabolic activity, using the luciferase reaction. Luciferase catalyzes the oxidation of beetle Luciferin to oxyluciferin and light in the presence of ATP. The luminescent signal is proportional to amount of ATP present.
Using the CellTiter-Glo luminescent cell viability assay, the amount of cellular ATP was measured in the kidney mesenchymal cell line with complete culture medium following compound treatment for 40 hours. The assay was performed in opaque white Kalypsys 1536-well plates. In the screen, tamoxifen and doxorubicin were used as positive controls. Library compounds were measured for their ability to cause acute toxicity in the cell line, as reflected by a decrease in intracellular ATP levels, in a concentration-dependent manner. […] AC50 values were determined from concentration-response data modeled with the standard Hill equation.
qHTS protocol for CellTiter Glo kidney mesenchymal cells cellular assay
[Step] [Parameter] [Value] [Description]
1. Reagent; 5 uL; 1000 kidney mesenchymal cells/well
2. Time; 5 hr; 37 °C incubation
4. Controls; 23 nL; Tamoxifen 0.34 uM to 100 uM & Doxorubicin 0.02 nM to 100 uM
5. Time; 40 hr; 37 °C incubation
6. Reagent; 5 uL; CellTiter Glo reagent
7. Time; 20 min; Room Temperature
8. Detection; Luminescence; Viewlux plate reader
Keywords: cell viability, cytotoxicity, Kidney mesenchymal cell line, luminescence, NTPHTS, NTPHTS_NCGC, NIEHS, EPA, DSSTox, MLSMR, MLSCN, NIH Roadmap, qHTS, NCGC

SMILES | activity change, negative = cytotoxicity
Cc1cccc(C(=O)O)c1 | -1.97%
Nc1cccc(C(F)(F)F)c1 | 7.28%
O=C(O)c1cc(Cl)cc(Cl)c1 | -7.11%
CC(C)c1ccccc1 | -4.81%
O=C(O)c1ccc(Cl)cc1Cl | -2.07%
CCOCC(=O)O | 0.555%
CNc1ccc([N+](=O)[O-])cc1 | -16.1%
C=CCCCC | 5.52%
Cc1cc([N+](=O)[O-])ccc1N | -8.24%
Cc1ccccc1C#N | -10.8%
CC(N)CN (stereo not given) | 10%
O=C(O)c1ccc(Cl)c(Cl)c1 | -10.3%
O=C(O)CNC(=O)c1ccc(CO)o1 | 0.0218%
O=[N+]([O-])c1ccc(NCCO)c(OCCO)c1 | 3.51%
O=Nc1ccc(NO)cc1 | 4.68%
CCCOCC(C)O (stereo not given) | -3.11%
O=[N+]([O-])c1cccc(C(F)(F)F)c1 | 6.19%
CCCCCCCCCCCCC1CO1 (stereo not given) | -0.283%
CC(=O)C1(C)CC2=C(CCCC2(C)C)CC1C (stereo not given) | 5.93%
Clc1ccc(Cl)c(Cl)c1Cl | -0.246%

SMILES | activity change, negative = cytotoxicity
CC(C)(C)OCC1CO1 (stereo not given) | 8.02%
COCCOC(=O)c1ccccc1C(=O)OCCOC | -5.35%
Cc1ccc(C)c(N)c1 | 9.6%
Nc1nc(-c2ccccc2)cs1 | -11.3%
Cc1ccc(Cl)cc1N | -4.58%
Cc1ccc2c(c1[N+](=O)[O-])C(=O)c1ccccc1C2=O | 8.94%
C=C(C)C(=O)OCCCCCCCCCC | -0.124%
CCCCCCCCCCCCOCC1CO1 (stereo not given) | 4.58%
CNC(=O)c1ccccc1 | -1.89%
Cc1ccc(C)c([N+](=O)[O-])c1 | 6.06%
CC=C(Cl)Cl | 6.13%
ClC/C=C/CCl | 6.57%
Cc1ccccc1C(=O)O | -2.69%
C/C=C(/C)C#N | 4.7%
CCC=O | 6.2%
C1COC1 | -2.25%
Oc1cccc(Nc2ccccc2)c1 | -9.08%
Cc1cc(C)cc(N)c1 | 9.83%
O=C(O)CCSSCCC(=O)O | 8.19%
Cc1ccc(C)cc1 | -7.61%
